About 860 (78%) of roughly 1,100 compounds were called active. Another 19% or so got no clear call; they are omitted. Calls come from the whole dose curve; as a rule, active = well fitted activation curve with a large enough effect; inconclusive = small, poorly fitted or top-dose-only effect; inactive = flat fitted curve, though single readings scatter. The set was probably picked from earlier hits. Some of the results follow.
Assay: qHTS of Nrf2 Activators: Hit Validation in Primary Assay; note: nearly all actives have a fitted effect of over 70% in size
Conditions: Nrf2/ARE reporter cell assay, activation
Source text: Many diseases have some form of oxidative stress injury and ties to inflammation, causing a host of problems for the patient. The antioxidant response element (ARE) plays an important role in alleviating the harmful effects of oxidative stress. The antioxidant response element (ARE) is a transcriptional regulatory element involved in the activation of genes coding for a number of antioxidant proteins and detoxifying enzymes. These enzymes work in concert to protect tissues from oxidative insults and chemical toxicities in human hepatocytes and immune cells. The protective effects of ARE activation are primarily triggered through Nrf2 (NF-E2-related factor) binding to and activating AREs. It is known that Nrf2 controls the production of over 250 antioxidant and detoxification proteins (Hu et al., 2006), thereby protecting tissues by increasing cellular antioxidant content and suppressing inflammatory signaling pathways. The transcription factor Nrf2 is a central link between oxidative chemicals, such as phenolic antioxidants and electrophilic compounds, and the activation of ARE. Nrf2 levels are constitutively low as a consequence of its interaction with Keap1, which targets its degradation (Zipper and Mulcahy, 2002). Electrophiles react with key cysteine residues in Keap1, releasing Nrf2 and allowing its translocation to the nucleus. Once within the nucleus, Nrf2 complexes with coactivators such as p300, and binds to the AREs to induce gene transcription of cytoprotective enzymes, resulting in the prevention of toxicity. Activation of Nrf2 protects tissues by increasing cellular antioxidant content and suppressing inflammatory signaling pathways. Identifying novel and potent Nrf2 activators by using the AREc32 cell line to detect ARE activation by small molecules will lead to the identification and development of probes to study protective pathways in multiple tissues. These specific probes are essential to study the ARE pathway, and eventually to determine whether this pathway does activate genes that could protect against a host of diseases, including cardiovascular diseases, obesity, diabetes, Alzheimer's, and Parkinson's disease.
This project's aim is to identify novel and potent Nrf2 activators by using the AREc32 cell line to detect ARE activation by small molecules, which will lead to the identification and development of probes to study the ARE pathway.
NIH Chemical Genomics Center [NCGC]
NIH Molecular Libraries Probe Centers Network [MLPCN]
Assay Submitter (PI): Curtis Klaassen, University of Kansas Medical Center
Quantification of ARE activation after compound treatment was measured by the Steady-Glo Luciferase (R) assay system (Promega) in AREc32_fluc stable cells. The Steady-Glo reagent acts by cell lysis and generation of a luminescent signal proportional to ARE activation, through the luciferase reporter in the AREc32 stable cell line. AREc32_fluc cells were harvested from T225 flask and resuspended in phenol red free OPTI-MEM medium with 5% FBS. Then 5 microL of 200,000 cells/mL resuspended cells were dispensed into each well of white, solid bottom, 1536-well tissue culture-treated plates using a Multidrop Combi dispenser. After overnight culture at 37 degrees C with 5% CO2, a total of 23 nL of compounds at 5 selected concentrations from the MLSMR/Sytravon or positive control (40 uM stock of CDDO-IM and 2 mM of tBHQ) in DMSO was transferred to each well of the assay plate using a pintool (Kalypsys, San Diego, CA), and the plates were further incubated at 37 degrees C with 5% CO2 for 24 hours. After that, 2 microL of Steady Glo luminescent substrate mix (Promega) was added to each well. The plate was incubated at room temperature for 30 minutes. The plates were measured on a ViewLux plate reader (PerkinElmer) with clear filter.
Potency is the fitted concentration of half-maximal effect.

Compound	Potency
COc1ccc(Sc2cnn(-c3ccccc3)c(=O)c2Cl)cc1	4.61 µM (active)
O=c1[nH]c(=S)[nH]c(O)c1N=Nc1ccc(S(=O)(=O)N2CCc3ccccc32)cc1	16.4 µM (active)
CCCCn1c(O)c(C(=O)/C=C/c2ccc3c(c2)OCO3)c(=O)[nH]c1=O	9.2 µM (active)
O=C1c2ccccc2-c2cc3ccccc3cc21	4.61 µM (active)
CCn1c(=O)oc2cc(NC(=O)CCl)ccc21	4.61 µM (active)
Cn1c(=O)oc2cc(NC(=O)CCl)ccc21	4.61 µM (active)
Cc1cc(SCC(=O)N/N=C/c2ccco2)nc2ccccc12	11.6 µM (active)
Fc1cccc(F)c1-c1nc(-c2ccc(Cl)cc2)no1	3.66 µM (active)
O=C(/C=C/c1ccccc1)c1c(O)n(CCc2ccccc2)c(=O)[nH]c1=O	3.66 µM (active)
Cn1c(O)c(N=Nc2ccc(S(=O)(=O)N3CCOCC3)cc2)c(=O)n(C)c1=O	18.4 µM (active)
O=C(O)c1ccc([N+](=O)[O-])c([N+](=O)[O-])c1	5.17 µM (active)
Clc1ccccc1Nc1ncnc(-n2cccc2)n1	2.59 µM (active)
Clc1cccc(/C=N\Nc2nccs2)c1	2.91 µM (active)
Cc1cccc(C(=O)Nc2nnc(SCC(=O)NCc3ccco3)s2)c1	8.2 µM (active)
O=C(Nc1ccc(Cl)c(Cl)c1)c1ccco1	4.61 µM (active)

Reference: PubChem BioAssay AID651593 (National Center for Advancing Translational Sciences (NCATS), 2012)
